Test results from PubChem BioAssay AID1347056 (Sanford-Burnham Center for Chemical Genomics, 2019).
Hit rate of the full screen: of about 360,000 compounds, about 3,600 (1%) were called active. Many of the other results were omitted from the sample, so actives are more common in it than they were. A number with no mark means an inactive call.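 How the source made its calls: active means compounds whose plate-normalised and pattern-corrected inhibition of the luciferase reporter signal at the single screening dose is 50% or more; inactive means the rest.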

experiment: TROY pathway blockers in reporter cells – Q293 LMP1-TROYcd cells, NF-kB luciferase, uHTS, primary screen (AID 1347056); settings: 4 h, at 10 µM, active compounds read high

Row | Structure (SMILES) | inhibition
1 | CC(=O)c1cccc(NC(=S)N2CCN(S(C)(=O)=O)CC2)c1 | -9.61%
2 | COc1cccc(NC(=O)C(Sc2nc3ccccc3c(=O)n2CC(C)C)c2ccccc2)c1 (centres undefined) | -17.8%
3 | CC(OC(=O)CNC(=O)c1ccc(Cl)c([N+](=O)[O-])c1)C(=O)NCc1ccco1 (centres undefined) | -1.1%
4 | O=C(NC1CC1)c1ccc(-c2ccccc2)cc1 | -40.9%
5 | COc1cccc2cc(C(N)=O)/c(=N\NC(=O)c3ccccc3)oc12 | 73.1% (active)
6 | C=CC[n+]1c(-c2ccc(C)cc2)csc1NNC(=O)Nc1ccccc1 | 25.5%
7 | COc1ccc(-c2cc(C(=O)N(C)Cc3ccc(OC)c(OC)c3OC)c3ccccc3n2)cc1OC | 19.6%
8 | CCOc1ccc(NCCC(=O)c2ccc3c(c2)OCO3)cc1 | 9.47%
9 | CCOc1cccc2cc(C(=O)OCC(=O)Nc3c(C)cccc3CC)c(=O)oc12 | -77.6%
10 | Cc1cc(=O)oc2c(C)c(OCC(=O)NCCc3ccc(S(N)(=O)=O)cc3)ccc12 | -2.4%
11 | CC(=O)N1CCN(S(=O)(=O)c2cccc(C(=O)NC3CCC(C)CC3)c2)CC1 (centres undefined) | 5.64%
12 | COc1ccc([N+](=O)[O-])cc1NC(=O)c1ccc(N(Cc2ccccc2C)S(C)(=O)=O)cc1 | 13.5%
13 | COc1cccc(C(=O)N2CCC(n3nccc3NC(=O)C3CCOC3)CC2)c1 (centres undefined) | -1.36%
14 | O=C(COc1ccc(Br)cc1F)NCC1(N2CCCCC2)CCCCC1 | -6.39%
15 | NC(=O)C[n+]1cccc(C(N)=O)c1 | -13.6%
16 | CCOc1ccc(/C(O)=C2\C(=O)C(=O)N(c3ccc(OC)cc3)C2c2ccccc2[N+](=O)[O-])cc1 (centres undefined) | 54.8% (active)
17 | Cc1ccc(S(=O)(=O)N(C)C)cc1NC(=O)C(C)OC(=O)c1ccc2ccccc2n1 (centres undefined) | -2.57%
18 | CCc1cccc(CC)c1NC(=S)NCc1ccc2[nH]c(C)cc2c1 | -11.8%
19 | N#CC(C(N)=O)=C1CCC2(CC1)OCCCCO2 | -8.85%
20 | O=C(CN1CCN(C2CCS(=O)(=O)C2)CC1)N1N=C(c2ccc(Cl)cc2)CC1c1ccco1 (centres undefined) | 58.2% (active)
21 | CC1CCCN(C(=O)CN2C(=O)c3ccccc3S2(=O)=O)C1 (centres undefined) | 58.2% (active)
22 | CCN(CC)C(=O)C1CCC(C)(C(=O)O)C1(C)C (centres undefined) | 7.66%
23 | CC(C)CCNC(=O)c1ccc2c(Cl)c3c(nc2c1)CCC3 | 55.3% (active)
24 | COc1ccc(-n2nnnc2-c2nc3ccccc3s2)cc1 | 73% (active)

Row | Structure (SMILES) | inhibition
25 | COc1ccc(-c2noc(CNC(=O)C(C)Oc3ccccc3)n2)cc1 (centres undefined) | -22.8%
26 | COc1cccc2c1C(=O)c1c(O)c3c(c(O)c1C2=O)CC(O)(C(C)=NNC(=O)c1ccc(Cl)c(Cl)c1)CC3OC1CC(N)C(O)C(C)O1 (centres undefined) | 69.6% (active)
27 | CCN1CCCC1CNC(=O)c1cc2cc(OC)c(OC)cc2[nH]1 (centres undefined) | -3.54%
28 | COc1ccc(C2=NO[C@@H]3C(=O)N(Cc4ccccc4)C(=O)[C@H]23)cc1OC | -14.4%
29 | Clc1nc(NC2CCCC2)nc(N2CCOCC2)n1 | 9.54%
30 | O=C(CSc1nc(Nc2ccccc2)nc(N2CCOCC2)n1)Nc1cc(Cl)ccc1O | 64.7% (active)
31 | CCOC(=O)C1(S(=O)(=O)c2ccc(Cl)cc2)CCN(Cc2ccccc2)CC1 | -14.2%
32 | COc1cccc(NC(=O)COC(=O)c2ccc3ccccc3n2)c1 | -23.3%
33 | O=C(NCCc1ccccn1)c1cc(-c2ccc(Cl)cc2)nc2ccccc12 | 15.8%
34 | CC(C)CCN1C(=O)c2ccc(C(=O)Nc3cccc(S(N)(=O)=O)c3)cc2C1=O | 63.2% (active)
35 | Cc1c(NC(=O)CCC2CCCCC2)cc(C(=O)N2CCOCC2)cc1[N+](=O)[O-] | 12.1%
36 | O=C(Cn1c(NCCO)nc2ccccc21)c1ccc(Cl)cc1Cl | 22.3%
37 | COc1cc2c(cc1OC)CN(C(=O)c1ccc(S(=O)(=O)N3CCCCCC3)cc1)CC2 | -2.54%
38 | O=C(NCCC1CCCCN1S(=O)(=O)c1cccs1)C(=O)Nc1ccc(F)cc1F (centres undefined) | 1.77%
39 | CCOC(=O)C(=Cc1ccccc1OC)C(=O)OCC | 36.4%
40 | Cc1cccc(CN2CCC(CNC(=O)Nc3ccc(F)c(Cl)c3)CC2)c1 | 12.4%
41 | O=S1(=O)CC(NCc2ccccc2)C(Nc2ccc(Cl)cc2)C1 (centres undefined) | 57% (active)
42 | Fc1ccc2[nH]c3c(N4CCSCC4)ncnc3c2c1 | 59.8% (active)
43 | COc1ccc(/C(N)=N/OC(=O)Cc2ccccc2)cc1 | -56.1%
44 | CC(Nc1nc(C(F)(F)F)nc2ccccc12)c1cccs1 (centres undefined) | 60.8% (active)
45 | Cc1ccc(Cc2c(-c3ccc(C)cc3)nc3c4ccccc4ccn23)cc1 | 54.4% (active)
46 | Cc1ccccc1C(=O)Nc1cccc(-c2nnc(SCC(=O)O)n2C)c1 | 18.5%
47 | Cc1ccccc1CSc1nnc(-c2ccccc2)c(=O)[nH]1 | -16.6%
48 | Cc1ccc(S(=O)(=O)N2CCC(C(=O)N[C@@H](C)C(=O)NCc3ccco3)CC2)cc1 | 13.7%

Row | Structure (SMILES) | inhibition
49 | CCCCc1c(-c2ccc(Cl)cc2)ncn1CCc1ccccc1OC | 38.5%
50 | CN1CCN(c2ccc(NC(=O)c3ccc4c(c3)OCCO4)cc2Cl)CC1 | 22.3%
51 | CCc1ccccc1NC(=O)CN(c1ccc(OC)cc1OC)S(=O)(=O)c1ccccc1[N+](=O)[O-] | 1.82%
52 | O=[N+]([O-])c1ccc(N2CCN(S(=O)(=O)c3ccccc3)CC2)cc1N1CCc2ccccc2C1 | -19.3%
53 | CC(C)NC(=O)N1Cc2cc(C(=O)NCC(F)(F)F)nc(-c3cccc(-c4cc5ccccc5o4)c3)c2[C@@H]1CCO | 9.45%
54 | COc1ccccc1C(=O)NC(=S)Nc1ccccc1N1CCCCC1 | 50.5% (active)
55 | C=CCc1c(C)nc2cc(-c3ccccc3)[nH]n2c1=O | -9.98%
56 | COc1ccc(CNS(=O)(=O)c2ccc(-c3cnc(C4CC4)o3)cc2)cc1 | 26%
57 | CCC(Oc1ccccc1C)C(=O)Nc1ccc(S(=O)(=O)Nc2cc(C)on2)cc1 (centres undefined) | -0.38%
58 | COc1ccc(N2CCN(C(=O)CNC(=O)c3ccc(C(C)(C)C)cc3)CC2)cc1 | -17.8%
59 | Cc1ccc2nc(-c3ccc(Br)cc3)cn2c1 | 71.4% (active)
60 | COc1cccc(OCC(=O)NCCS(=O)(=O)N2CCN(c3ccccc3)CC2)c1 | 17.7%
61 | Cc1ccccc1OCC(=O)Nc1nc(C)c(C(=O)N(C)C)s1 | -13.4%
62 | CCCCC(NS(=O)(=O)c1ccc(C)cc1)C(=O)Oc1ccc2c3c(c(=O)oc2c1)CCC3 (centres undefined) | 69.9% (active)
63 | O=C(Nc1ccccc1Cl)c1ccccc1S(=O)(=O)c1ccccc1[N+](=O)[O-] | -26.1%
64 | CC(NC(=O)COC(=O)c1ccc(Cl)cc1O)c1ccc(F)cc1 (centres undefined) | 4.75%
65 | CC(CNc1ccc([N+](=O)[O-])c2cccnc12)Nc1c([N+](=O)[O-])cc(C(F)(F)F)cc1[N+](=O)[O-] (centres undefined) | 9.66%
66 | CC1(C)N=C(N)NC(Nc2ccc(Cl)cc2)=N1 | -5.09%
67 | CC(=O)Nc1cccc(C(=O)OCC(=O)NCc2cc(C)c(O)c(C)c2)c1 | -29%
68 | Cc1ccccc1OCCC(=O)Nc1c(C)n(C)n(-c2ccccc2)c1=O | 1.55%
69 | O=C(NC(=S)Nc1cc(C(F)(F)F)ccc1N1CCOCC1)c1ccc(-c2cccc(Cl)c2)o1 | -13.2%
70 | COc1ccc(N(CC(=O)NC(C)(C)C)C(=O)c2ccco2)cc1 | -5.86%
71 | COc1ccc(C(=O)NC(C)CCc2ccccc2)c(OC)c1 (centres undefined) | -16.4%
72 | CCCCCc1nnc(NC(=O)c2ccc(=O)n(C)n2)s1 | -18.4%

Row | Structure (SMILES) | inhibition
73 | Cc1noc(C)c1C(=O)NCC1COc2ccccc2O1 (centres undefined) | 7.74%
74 | COC(=O)CNC(=O)c1ccc(OC2CCN(C(=O)C3CC3)CC2)cc1 | 2.78%
75 | COCCOC(=O)c1c(C)oc2cc(Br)c(OCC(N)=O)cc12 | 9.46%
76 | Cc1cc(CNC(=O)C2CCC(=O)N(CCc3ccc(Cl)cc3)C2)no1 (centres undefined) | -13%
77 | CCc1ccc(NC(=O)C(C)OC(=O)/C=C/c2cccc([N+](=O)[O-])c2)cc1 (centres undefined) | 7.86%
78 | Cc1ccc2c(c1)N(CC(=O)N(Cc1ccccn1)Cc1ccco1)C(=O)C(C(C)C)O2 (centres undefined) | 4.87%
79 | O=C(Cn1cnc2ccccc2c1=O)NCC1COc2ccccc2O1 (centres undefined) | -4.41%
80 | Cc1cc(OCc2ccc(C(=O)Nc3ccc(C(=O)O)cc3)o2)ccc1Cl | -33.7%
81 | C=CCC1(CC=C)CCCN1C(=O)CC1C(=O)NCCN1Cc1ccccc1OC (centres undefined) | -17.8%
82 | CN(C)S(=O)(=O)c1ccc2oc(SCC(=O)Nc3ccccc3F)nc2c1 | -36.4%
83 | COc1ccccc1C1C(C#N)=C(N)Oc2c1c(-c1ccccc1)nn2-c1ccccc1 (centres undefined) | 62% (active)
84 | O=C1NC(c2ccncc2)Nc2sc3c(c21)CCCC3 (centres undefined) | -12.2%
85 | COc1cccc(CCNC(=O)c2cccc(NC(=O)C3=C(C)OCCS3)c2)c1 | 13.6%
86 | CCC[C@H]1CCCC/C=C\CCCC(=O)OCCN1C(=O)OC(C)(C)C | 12.2%
87 | O=C(Nc1sc2c(c1-c1nc3ccccc3[nH]1)CCCC2)C1CC1 | -11.2%
88 | O=C(Nc1cc(Cl)ccc1N1CCOCC1)c1ccc(N2CCCC2=O)cc1 | 70.3% (active)
89 | O=C(Cn1[nH]c(=O)c2ccccc2c1=O)Nc1cccc(-c2nnc3n2CCCCC3)c1 | 18.8%
90 | O=C(Nc1ccc(Cl)c(C(F)(F)F)c1)C1Cc2c(-c3ccccc3Oc3ccccc3)ccnc2O1 (centres undefined) | 16.3%
91 | C/C(=N\N(C)C)c1ccc(OCCOc2ccc([N+](=O)[O-])cc2)cc1 | -19.4%
92 | COCc1cc(C)nc(Nc2cc(C)ccc2C)c1C#N | 0.76%
93 | CC(=NC1CCN(Cc2ccccc2)CC1)c1c(O)[nH]c(=O)[nH]c1=O | 26.3%
94 | O=C(C1CCC(=O)N(C2CC2)C1)N1CCN(c2ccc(Cl)cc2)CC1 (centres undefined) | -7.66%
